Results published in PubChem BioAssay (NCATS).
Inconclusive results are not listed. A call without a number means that no potency is given here. The source made the active and inactive calls. Calls follow the shape of the dose curve; as a rule, active = well fitted curve in the direction sought with a large enough effect; inconclusive = small, poorly fitted or top-dose-only effect, or another doubt; inactive = no such curve, though single readings can be large; an effect the other way counts as inactive or inconclusive.

Key:
[1] = qHTS to identify inhibitors of the type 1 interferon - major histocompatibility complex class I in skeletal muscle: primary screen against the NCATS LOPAC collection (AID 1347405);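 also: human myoblasts with HiBiT tag on endogenous HLA-B stimulated by IFN-beta; lytic HiBiT luminescence reporting HLA-B protein level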
In short: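 HLA-B HiBiT myoblasts, IFN-b 4 ng/ml, dexamethasone-free medium; compounds 7-pt 1:4.3 titration, top 46 uM final; 24 h at 37 C; Nano-Glo HiBiT lytic reagent, 10 min RT, luminescence.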

[2] = qHTS for inhibitors of adenylyl cyclases using a fission yeast platform: a pilot screen against the NCATS LOPAC library (AID 1347410)
In short: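 Inhibition of GNAS-stimulated AC9 activity in S. pombe was inferred from derepression of a PKA-repressed fbp1-GFP reporter, measured as cytometric fluorescence after 18 h at 30C with compounds at up to 57 µM.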

[3] = qHTS to identify inhibitors of the type 1 interferon - major histocompatibility complex class I in skeletal muscle: primary screen against the NCATS Mechanism Interrogation Plate v5.0 (MIPE) Libary (AID 1347411); also: nearly all actives have a fitted effect of over 65% in size; also: potency is read from the fitted curve at half-maximal effect
In short: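 HLA-B HiBit myoblasts, dexamethasone-free medium + 4 ng/ml IFN-b, 24 h compound, 11-pt 1:3 from 46 uM final. Readout: Nano-Glo HiBiT lytic luminescence after 10 min lysis, RT.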

[4] = target: Calcium and integrin-binding protein 1 (Homo sapiens) (UniProt Q99828); test: Validation qHTS for Identification of Calcium Integrin Binding protein 1 (CIB1) Competitor (AID 1508618)
Calcium and integrin-binding protein 1 (Homo sapiens), sequence (Q99828 whole entry, looked up): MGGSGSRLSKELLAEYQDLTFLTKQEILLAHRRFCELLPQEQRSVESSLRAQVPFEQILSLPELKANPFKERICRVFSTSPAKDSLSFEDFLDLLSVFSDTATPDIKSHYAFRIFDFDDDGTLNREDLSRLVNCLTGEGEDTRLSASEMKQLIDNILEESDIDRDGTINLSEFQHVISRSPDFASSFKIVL
In short: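 Displacement of FITC-alphaIIb peptide (100 nM) from CIB1-GST (1 uM) is monitored by polarization in quantitative HTS format; buffer carries 5 mM CaCl2 and 125 mM NaCl at pH 7.4, incubations are at room temperature.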

[5] = target: Calcium and integrin-binding protein 1 (Homo sapiens) (UniProt Q99828); test: Primary qHTS for Identification of Calcium Integrin Binding Protein 1 (CIB1) Competitor (AID 1508620);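 also: GST tagged CIB1 binding a fluorescein labelled alphaIIb integrin peptide tracer; top concentration of the series differs between compounds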
In short: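 Fluorescence polarization competition: CIB1-GST (1 uM final) preincubated with compound 15 min at room temperature, then FITC-labeled alphaIIb peptide (100 nM final) added for another 15 min. Polarization read at Ex 480/Em 540.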

[6] = qHTS to identify inhibitors of the type 1 interferon - major histocompatibility complex class I in skeletal muscle: primary screen against the NCATS Pharmaceutical Collection (AID 1347407);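 also: luminescence of HiBiT knocked into endogenous HLA-B as interferon-induced MHC class I level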
In short: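 A qHTS format is used: 8-point, 1:5 compound series with 46 uM top final concentration, applied alongside 4 ng/ml IFN-beta to HLA-B*08:01-HiBiT knock-in myoblasts. Luminescence is measured after 24 h treatment.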

[7] = target: Protein phosphatase 1D (Homo sapiens) (UniProt O15297); test: RapidFire Mass Spectrometry qHTS Assay for Modulators of WT P53-Induced Phosphatase 1 (WIP1) (AID 1347424);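 also: amount of dephosphorylated VEPPL-S-QETFS peptide product formed by WIP1; series mostly up to about 63 µM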
Protein phosphatase 1D (Homo sapiens), sequence (O15297 whole entry, looked up): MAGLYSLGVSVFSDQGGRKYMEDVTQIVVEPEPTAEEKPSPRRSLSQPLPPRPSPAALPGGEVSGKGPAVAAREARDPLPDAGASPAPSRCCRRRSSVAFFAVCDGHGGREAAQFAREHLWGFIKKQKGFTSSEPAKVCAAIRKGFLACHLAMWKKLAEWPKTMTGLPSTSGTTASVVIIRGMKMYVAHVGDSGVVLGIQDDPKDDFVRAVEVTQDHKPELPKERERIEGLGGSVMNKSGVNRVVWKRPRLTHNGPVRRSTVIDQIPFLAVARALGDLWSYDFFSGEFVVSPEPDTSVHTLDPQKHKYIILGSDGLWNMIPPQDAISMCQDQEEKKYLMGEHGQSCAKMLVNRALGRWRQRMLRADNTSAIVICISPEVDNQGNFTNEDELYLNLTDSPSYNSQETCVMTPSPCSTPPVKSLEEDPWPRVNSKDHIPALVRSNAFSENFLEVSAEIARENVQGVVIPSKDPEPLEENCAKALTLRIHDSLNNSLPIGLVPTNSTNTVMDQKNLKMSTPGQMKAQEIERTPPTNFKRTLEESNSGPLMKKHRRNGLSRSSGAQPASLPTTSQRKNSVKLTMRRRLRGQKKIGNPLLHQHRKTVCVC
In short: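 Mass-spectrometric measurement of dephosphorylated peptide after a 5 min room-temperature reaction of 10 nM WIP1 with 2 uM phosphopeptide, following 1 h compound preincubation in 30 mM MgCl2 buffer.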

[8] = target: Protein phosphatase 1D (Homo sapiens) (UniProt O15297); test: Rhodamine-PBP qHTS Assay for Modulators of WT P53-Induced Phosphatase 1 (WIP1) (AID 1347425)
In short: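 5 nM WIP1 + 10 uM Rh-PBP, 50 mM Tris pH 7.5, 30 mM MgCl2, 1 mM TCEP, 0.1 mM EGTA, BSA; cpds pinned, 1 hr RT; + 10 uM phosphopeptide; fluorescence 1-min reads x 11 min; delta = f1 - f0.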

[9] = Validation qHTS assay for inhibitors of Activation Induced Cytidine Deaminase (AID): UDG Counterscreen signal (AID 1347427)
In short: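 Fluorescence at 560 nm excitation, 665 nm emission reports UDG signal after 250 mM NaOH (2x) addition and 30 min. Enzymes (AID 1 uM, UDG 2 U/mL, at 4/3x) preincubated 10 min with compound, then 4 h with 4x 250 nM DJC20/DJC23 substrate at room temperature.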

[10] = target: Single-stranded DNA cytosine deaminase (Homo sapiens) (UniProt Q9GZX7); test: Validation qHTS assay for inhibitors of Activation Induced Cytidine Deaminase (AID): AID signal (AID 1347429)
Single-stranded DNA cytosine deaminase (Homo sapiens), sequence (Q9GZX7 whole entry, looked up): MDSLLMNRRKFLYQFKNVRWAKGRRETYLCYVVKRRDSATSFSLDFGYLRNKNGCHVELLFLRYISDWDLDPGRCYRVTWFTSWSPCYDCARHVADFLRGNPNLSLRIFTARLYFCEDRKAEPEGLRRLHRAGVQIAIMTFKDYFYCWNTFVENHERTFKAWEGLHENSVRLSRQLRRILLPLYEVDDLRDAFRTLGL
In short: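 AID+UDG coupled FRET deamination; cpds up to 114 uM final; DJC20/DJC23 substrate, 4 hr RT; NaOH stop, 30 min RT; read Ex 540/Em 590.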

[11] = Primary qHTS for inhibitors of La Crosse Virus (LACV) - induced cell death in SH-SY5Y cells (AID 1508616);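 also: top concentration of the series differs between compounds; higher means more rescue of cells from virus-induced death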
In short: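 Cytopathicity rescue screen: compounds pinned onto SH-SY5Y cells, which are then infected with LACV (MOI 0.01) and held 6 days at 37C. Percent activity is scaled between infected DMSO control and uninfected DMSO control.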

[12] = target: Calcium and integrin-binding protein 1 (Homo sapiens) (UniProt Q99828); test: Confirmatory qHTS for Identification of Calcium Integrin Binding Protein 1 (CIB1) Competitor (AID 1508617); also: nearly all actives have a fitted effect of over 65% in size
In short: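 Confirmatory qHTS measures displacement of a FITC-alphaIIb peptide (100 nM) from CIB1-GST (1 uM) by fluorescence polarization. Calcium-containing HEPES buffer, pH 7.4; two 15 min room-temperature incubations.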

[13] = target: Lysine-specific demethylase 5B (Homo sapiens) (UniProt Q9UGL1); test: Optimization screen for KDM5B Histone Demethylases FDH coupled qHTS against the LOPAC library (AID 1347166)
Lysine-specific demethylase 5B (Homo sapiens), sequence (Q9UGL1 whole entry, looked up): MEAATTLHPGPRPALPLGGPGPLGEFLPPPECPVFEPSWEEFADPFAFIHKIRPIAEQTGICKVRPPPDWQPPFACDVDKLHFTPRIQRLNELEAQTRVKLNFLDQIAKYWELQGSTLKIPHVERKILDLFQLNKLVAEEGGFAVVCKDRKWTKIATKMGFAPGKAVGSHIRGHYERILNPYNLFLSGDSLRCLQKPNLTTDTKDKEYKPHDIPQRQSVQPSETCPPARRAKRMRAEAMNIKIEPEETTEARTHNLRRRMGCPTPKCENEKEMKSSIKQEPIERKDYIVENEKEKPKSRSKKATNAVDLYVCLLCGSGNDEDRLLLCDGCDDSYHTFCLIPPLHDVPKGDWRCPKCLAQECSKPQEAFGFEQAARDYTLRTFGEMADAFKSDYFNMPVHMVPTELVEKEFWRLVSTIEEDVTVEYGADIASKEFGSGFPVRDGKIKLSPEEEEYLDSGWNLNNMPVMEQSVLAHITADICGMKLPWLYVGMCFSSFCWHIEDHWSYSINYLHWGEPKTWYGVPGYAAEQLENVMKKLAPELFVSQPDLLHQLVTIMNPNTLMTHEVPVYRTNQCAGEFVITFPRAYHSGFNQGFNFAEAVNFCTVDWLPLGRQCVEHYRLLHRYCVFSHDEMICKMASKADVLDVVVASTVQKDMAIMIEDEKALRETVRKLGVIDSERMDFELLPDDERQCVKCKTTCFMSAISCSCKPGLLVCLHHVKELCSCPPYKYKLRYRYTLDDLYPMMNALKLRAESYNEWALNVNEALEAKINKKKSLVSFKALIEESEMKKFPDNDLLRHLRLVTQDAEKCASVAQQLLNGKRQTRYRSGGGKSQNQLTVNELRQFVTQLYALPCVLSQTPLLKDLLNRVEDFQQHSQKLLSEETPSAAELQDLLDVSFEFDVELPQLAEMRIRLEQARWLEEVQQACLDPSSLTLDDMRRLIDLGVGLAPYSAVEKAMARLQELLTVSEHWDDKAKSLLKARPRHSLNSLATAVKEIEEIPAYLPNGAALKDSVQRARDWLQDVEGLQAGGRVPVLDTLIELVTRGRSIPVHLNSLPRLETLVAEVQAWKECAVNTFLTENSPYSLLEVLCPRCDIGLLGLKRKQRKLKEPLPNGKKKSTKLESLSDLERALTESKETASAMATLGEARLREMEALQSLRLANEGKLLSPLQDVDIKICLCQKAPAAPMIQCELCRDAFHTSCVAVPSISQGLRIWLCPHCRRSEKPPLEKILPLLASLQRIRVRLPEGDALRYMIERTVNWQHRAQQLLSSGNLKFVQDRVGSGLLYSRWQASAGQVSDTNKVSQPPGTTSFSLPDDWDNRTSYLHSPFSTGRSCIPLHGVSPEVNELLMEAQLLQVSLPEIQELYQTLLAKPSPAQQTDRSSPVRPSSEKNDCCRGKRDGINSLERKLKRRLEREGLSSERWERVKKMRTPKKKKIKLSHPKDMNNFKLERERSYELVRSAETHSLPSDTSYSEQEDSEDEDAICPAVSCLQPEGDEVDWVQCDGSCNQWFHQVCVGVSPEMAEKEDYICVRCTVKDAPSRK
In short: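 KDM5BDeltaAP (200nM final) in 50mM HEPES pH 7.5, 0.01% Tween-20 was preincubated with compound for 10 min at room temperature. A substrate mix of 12.5uM H3K4Me3, 25uM a-ketoglutarate, ascorbate, Fe2+, NAD+ and formaldehyde dehydrogenase was then added. NADH fluorescence (340/450 nm) was read initially and after 30 min.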

[14] = Counterscreen qHTS for small molecule stabilizers of the endoplasmic reticulum resident proteome: GLuc-NoTag assay (AID 1508627); also: series mostly up to about 76 µM
In short: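 Secreted GLuc lacking the SERCaMP modification is measured in SH-SY5Y cells exposed to compound for 19 h and then to thapsigargin (100 nM, 4 h) to deplete ER calcium; hits retested at 11 concentrations, up to 76.6 uM.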

Compound	Potency [1]	outcome [2]	Potency [3]	Potency [4]	outcome [5]	outcome [6]	Potency [7]	outcome [8]	outcome [9]	Potency [10]	outcome [11]	Potency [12]	outcome [13]	Potency [14]
CCc1cncnc1N1CCN(Cc2nc3ccc(C(F)(F)F)cc3[nH]2)CC1	inactive	inactive	inactive	inactive	inactive	–	–	–	–	–	–	–	–	–
NCCc1ccc(O)c(O)c1	inactive	inactive	inactive	inactive	inactive	inactive	inactive	inactive	inactive	inactive	inactive	–	–	–
CC(=O)Oc1ccccc1C(=O)O	inactive	inactive	inactive	inactive	inactive	inactive	inactive	inactive	inactive	inactive	inactive	–	–	–
NC[C@H](O)c1ccc(O)c(O)c1	inactive	inactive	–	inactive	inactive	inactive	–	inactive	inactive	inactive	inactive	inactive	–	–
O=C(O)CCc1ccc(NCc2cccc(Oc3ccccc3)c2)cc1	inactive	inactive	inactive	inactive	inactive	–	–	–	–	–	–	–	–	–
CCC(C)N(C)C(=O)c1cc2ccccc2c(-c2ccccc2Cl)n1 (stereo not drawn)	inactive	inactive	inactive	inactive	inactive	–	–	–	inactive	inactive	inactive	–	inactive	–
Cc1oncc1C(=O)Nc1ccc(C(F)(F)F)cc1	–	inactive	18.6 µM (active)	inactive	inactive	–	inactive	inactive	inactive	inactive	inactive	–	inactive	–
Cc1ccccc1C(OCCN(C)C)c1ccccc1 (stereo not drawn)	inactive	inactive	–	inactive	inactive	inactive	inactive	inactive	inactive	inactive	inactive	–	inactive	inactive
